For one sequence, binding signal results are on record in article PMC7862700, “An all-to-all approach to the identification of sequence-specific readers for epigenetic DNA modifications on cytosine”.

Common to all, as to test: DAPPL (digital affinity profiling via proximity ligation, sequencing); 10 mM Tris-HCl pH 7.5, 50 mM NaCl, 1 mM DTT, 4% glycerol, room temperature, 30 min; GST-TFs on glutathione beads, 16-mer random dsDNA library, 0.1% formaldehyde crosslink after washing; high values mean tight binding
The target in one experiment is T1, FEV (Homo sapiens, UniProt Q99581 1-238).
T1 sequence: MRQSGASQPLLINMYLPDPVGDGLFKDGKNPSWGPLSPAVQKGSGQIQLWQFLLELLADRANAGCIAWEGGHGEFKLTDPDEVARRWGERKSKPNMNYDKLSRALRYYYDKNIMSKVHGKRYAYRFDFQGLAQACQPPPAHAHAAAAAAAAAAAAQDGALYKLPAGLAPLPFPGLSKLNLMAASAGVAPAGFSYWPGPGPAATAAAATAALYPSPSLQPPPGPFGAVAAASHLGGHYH
To be noted: protein: recombinant; tags: N-terminal GST; dsDNA, one strand shown. In short, it runs like this:
(§1)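 Yeast served to express human transcription factors as GST fusions, which were then captured on glutathione beads and labelled with DNA barcodes. Pooled with a tag-only sample, they were incubated with 200 nmole of a 16-mer random double-stranded DNA library for 30 min at room temperature in Tris/NaCl/DTT/glycerol buffer, washed, crosslinked with 0.1% formaldehyde, ligated by proximity, amplified by PCR and sequenced. Dividing each hexamer's read frequency for a factor by its frequency for the tag-only sample gives the binding signal.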

The target in another experiment is ETV5 (Homo sapiens, UniProt P41161 1-510). Conditions: protein: recombinant; tags: N-terminal GST; dsDNA, one strand shown. A digest of the protocol: as §1
Chain of ETV5 (P41161 whole entry): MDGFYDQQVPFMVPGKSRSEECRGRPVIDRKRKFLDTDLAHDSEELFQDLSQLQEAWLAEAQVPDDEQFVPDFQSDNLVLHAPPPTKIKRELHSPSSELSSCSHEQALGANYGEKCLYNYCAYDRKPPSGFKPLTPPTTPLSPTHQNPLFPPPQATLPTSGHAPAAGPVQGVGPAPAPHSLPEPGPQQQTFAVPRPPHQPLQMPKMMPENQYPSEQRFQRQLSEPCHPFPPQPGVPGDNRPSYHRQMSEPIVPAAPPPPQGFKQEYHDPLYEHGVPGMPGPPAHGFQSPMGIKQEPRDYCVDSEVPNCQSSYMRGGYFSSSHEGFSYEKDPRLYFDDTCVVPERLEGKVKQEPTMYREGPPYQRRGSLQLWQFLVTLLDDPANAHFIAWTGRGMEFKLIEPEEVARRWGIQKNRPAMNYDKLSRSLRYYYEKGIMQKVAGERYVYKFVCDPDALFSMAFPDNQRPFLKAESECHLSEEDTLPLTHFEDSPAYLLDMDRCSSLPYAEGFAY
A further experiment concerns the target HSF1 (Homo sapiens, UniProt Q00613 1-529). To be noted: protein: recombinant; tags: N-terminal GST; chain copies: 3; dsDNA, one strand shown. In short, it runs like this:
as §1

The next experiment addresses T2, SPIC (Homo sapiens, UniProt Q8N5J4 1-248).
T2 sequence: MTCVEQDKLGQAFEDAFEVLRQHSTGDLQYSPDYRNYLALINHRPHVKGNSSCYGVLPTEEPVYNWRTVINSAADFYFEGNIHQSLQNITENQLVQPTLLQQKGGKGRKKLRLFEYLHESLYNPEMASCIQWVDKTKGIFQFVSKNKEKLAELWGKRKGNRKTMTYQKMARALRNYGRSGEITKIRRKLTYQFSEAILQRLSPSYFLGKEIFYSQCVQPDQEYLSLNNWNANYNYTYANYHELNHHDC
To be noted: protein: recombinant; tags: N-terminal GST; dsDNA, one strand shown. In short, it runs like this:
as §1

In the next experiment the target is ELF4 (Homo sapiens, UniProt Q99607 1-663). To be noted: protein: recombinant; tags: N-terminal GST; dsDNA, one strand shown. A digest of the protocol:
as §1

A further experiment concerns the target T3, ELK4 (Homo sapiens, UniProt P28324-2 1-405).
T3 sequence: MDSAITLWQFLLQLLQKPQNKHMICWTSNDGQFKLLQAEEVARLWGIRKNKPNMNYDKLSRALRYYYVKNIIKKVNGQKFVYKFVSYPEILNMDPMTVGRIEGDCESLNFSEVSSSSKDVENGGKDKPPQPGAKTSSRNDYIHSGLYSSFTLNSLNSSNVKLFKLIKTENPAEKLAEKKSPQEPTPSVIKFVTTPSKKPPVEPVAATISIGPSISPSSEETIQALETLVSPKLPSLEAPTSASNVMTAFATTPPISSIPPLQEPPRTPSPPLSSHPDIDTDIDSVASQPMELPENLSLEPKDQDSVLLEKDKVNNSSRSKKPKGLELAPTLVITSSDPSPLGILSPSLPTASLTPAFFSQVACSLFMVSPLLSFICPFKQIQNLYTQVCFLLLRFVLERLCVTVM
Conditions: protein: recombinant; tags: N-terminal GST; dsDNA, one strand shown. In short, it runs like this: as §1

A further experiment deals with T4, ETV2 (Homo sapiens, UniProt O00321 1-342).
T4 sequence: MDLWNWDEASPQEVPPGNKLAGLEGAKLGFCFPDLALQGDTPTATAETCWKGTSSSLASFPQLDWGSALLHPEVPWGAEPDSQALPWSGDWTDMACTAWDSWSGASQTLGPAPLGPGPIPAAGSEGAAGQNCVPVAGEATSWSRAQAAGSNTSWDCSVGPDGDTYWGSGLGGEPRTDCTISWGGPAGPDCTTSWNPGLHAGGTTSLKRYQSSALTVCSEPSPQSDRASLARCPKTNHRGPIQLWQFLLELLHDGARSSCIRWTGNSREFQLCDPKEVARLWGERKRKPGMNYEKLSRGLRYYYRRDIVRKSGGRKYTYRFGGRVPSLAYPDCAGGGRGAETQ
To be noted: protein: recombinant; tags: N-terminal GST; dsDNA, one strand shown. A digest of the protocol:
as §1

The next experiment has as its target T5, ELF3 (Homo sapiens, UniProt P78545 1-371).
T5 sequence: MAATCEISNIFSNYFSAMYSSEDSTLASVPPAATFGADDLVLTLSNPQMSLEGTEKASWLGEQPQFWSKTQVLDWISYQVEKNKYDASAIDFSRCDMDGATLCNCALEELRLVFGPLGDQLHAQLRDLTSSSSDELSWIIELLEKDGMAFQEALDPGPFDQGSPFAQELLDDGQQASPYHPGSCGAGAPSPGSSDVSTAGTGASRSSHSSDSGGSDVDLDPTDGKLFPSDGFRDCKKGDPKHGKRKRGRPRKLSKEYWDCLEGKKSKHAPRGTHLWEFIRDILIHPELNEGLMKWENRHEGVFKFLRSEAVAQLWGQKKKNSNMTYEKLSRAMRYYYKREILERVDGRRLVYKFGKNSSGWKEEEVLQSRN
Conditions: protein: recombinant; tags: N-terminal GST; dsDNA, one strand shown. In short, it runs like this: as §1

A further experiment addresses CRX (Homo sapiens, UniProt O43186 1-299). Conditions: protein: recombinant; tags: N-terminal GST; dsDNA, one strand shown. In short, it runs like this:
as §1

A further experiment has as its target ETV1 (Homo sapiens, UniProt P50549 1-477). To be noted: protein: recombinant; tags: N-terminal GST; dsDNA, one strand shown. In short, it runs like this:
as §1

Another experiment addresses T6, ERF (Homo sapiens, UniProt P50548 1-548).
T6 sequence: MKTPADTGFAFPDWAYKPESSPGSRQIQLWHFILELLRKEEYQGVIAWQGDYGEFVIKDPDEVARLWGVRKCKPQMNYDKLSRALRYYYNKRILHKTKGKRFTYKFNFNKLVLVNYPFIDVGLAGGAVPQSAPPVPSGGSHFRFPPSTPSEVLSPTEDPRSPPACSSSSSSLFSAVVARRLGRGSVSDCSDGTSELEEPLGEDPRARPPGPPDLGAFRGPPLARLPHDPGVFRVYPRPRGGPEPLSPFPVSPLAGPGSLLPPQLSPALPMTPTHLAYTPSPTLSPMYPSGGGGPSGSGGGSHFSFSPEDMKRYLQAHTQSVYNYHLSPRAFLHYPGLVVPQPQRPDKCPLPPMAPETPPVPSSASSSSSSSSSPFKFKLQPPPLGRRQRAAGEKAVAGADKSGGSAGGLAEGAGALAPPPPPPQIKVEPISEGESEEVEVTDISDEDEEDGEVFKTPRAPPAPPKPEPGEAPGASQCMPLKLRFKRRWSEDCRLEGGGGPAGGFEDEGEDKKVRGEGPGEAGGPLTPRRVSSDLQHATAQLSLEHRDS
Conditions: protein: recombinant; tags: N-terminal GST; dsDNA, one strand shown. In short, it runs like this: as §1

In a further experiment the target is T7, ETV3L (Homo sapiens, UniProt Q6ZN32 1-361).
T7 sequence: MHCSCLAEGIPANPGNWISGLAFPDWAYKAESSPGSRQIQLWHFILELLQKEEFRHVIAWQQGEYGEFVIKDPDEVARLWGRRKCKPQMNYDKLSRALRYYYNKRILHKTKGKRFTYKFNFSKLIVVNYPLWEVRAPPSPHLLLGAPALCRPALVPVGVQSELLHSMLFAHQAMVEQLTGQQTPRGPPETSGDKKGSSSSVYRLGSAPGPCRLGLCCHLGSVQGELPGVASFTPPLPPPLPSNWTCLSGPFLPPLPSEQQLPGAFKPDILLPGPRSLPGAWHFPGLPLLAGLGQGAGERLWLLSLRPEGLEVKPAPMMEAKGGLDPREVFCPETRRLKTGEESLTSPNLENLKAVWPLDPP
To be noted: protein: recombinant; tags: N-terminal GST; dsDNA, one strand shown. In short, it runs like this: as §1

For another experiment, the target named is T8, ETS2 (Homo sapiens, UniProt P15036 1-469).
T8 sequence: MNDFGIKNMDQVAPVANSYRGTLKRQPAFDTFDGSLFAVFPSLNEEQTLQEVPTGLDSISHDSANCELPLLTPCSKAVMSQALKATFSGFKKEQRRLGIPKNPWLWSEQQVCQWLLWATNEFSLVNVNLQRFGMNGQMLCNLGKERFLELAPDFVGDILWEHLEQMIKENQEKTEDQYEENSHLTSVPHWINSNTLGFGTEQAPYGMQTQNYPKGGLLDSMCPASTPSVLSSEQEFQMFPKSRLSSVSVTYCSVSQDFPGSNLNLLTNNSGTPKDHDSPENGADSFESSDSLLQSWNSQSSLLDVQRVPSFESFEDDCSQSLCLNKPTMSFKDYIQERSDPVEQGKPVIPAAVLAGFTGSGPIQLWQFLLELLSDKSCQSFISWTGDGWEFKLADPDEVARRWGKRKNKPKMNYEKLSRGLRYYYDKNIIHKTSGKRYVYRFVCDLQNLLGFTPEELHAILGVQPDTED
To be noted: protein: recombinant; tags: N-terminal GST; dsDNA, one strand shown. A digest of the protocol:
as §1

Another experiment concerns the target T9, SPDEF (Homo sapiens, UniProt O95238 1-335).
T9 sequence: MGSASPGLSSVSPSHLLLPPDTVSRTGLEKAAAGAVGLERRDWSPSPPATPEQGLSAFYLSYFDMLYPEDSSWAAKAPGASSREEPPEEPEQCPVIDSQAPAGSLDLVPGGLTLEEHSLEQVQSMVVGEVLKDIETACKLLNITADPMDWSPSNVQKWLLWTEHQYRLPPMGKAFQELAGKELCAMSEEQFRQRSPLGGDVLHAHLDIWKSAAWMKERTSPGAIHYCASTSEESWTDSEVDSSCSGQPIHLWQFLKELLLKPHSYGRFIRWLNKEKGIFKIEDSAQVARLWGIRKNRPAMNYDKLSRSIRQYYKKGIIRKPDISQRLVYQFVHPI
To be noted: protein: recombinant; tags: N-terminal GST; dsDNA, one strand shown. A digest of the protocol: as §1

The target of the next experiment is T10, ETV7 (Homo sapiens, UniProt Q9Y603 1-341).
T10 sequence: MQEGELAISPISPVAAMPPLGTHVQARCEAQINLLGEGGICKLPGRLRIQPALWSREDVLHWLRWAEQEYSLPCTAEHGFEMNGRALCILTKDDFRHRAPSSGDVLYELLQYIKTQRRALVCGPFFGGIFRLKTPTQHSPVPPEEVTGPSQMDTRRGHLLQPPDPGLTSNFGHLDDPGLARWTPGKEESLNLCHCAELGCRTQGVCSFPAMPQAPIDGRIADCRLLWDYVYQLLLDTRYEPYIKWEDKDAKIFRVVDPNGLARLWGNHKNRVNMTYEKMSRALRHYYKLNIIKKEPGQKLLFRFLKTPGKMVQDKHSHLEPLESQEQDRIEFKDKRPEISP
To be noted: protein: recombinant; tags: N-terminal GST; dsDNA, one strand shown. In short, it runs like this: as §1

The target of the next experiment is T11, ELF5 (Homo sapiens, UniProt Q9UKW6-2 1-255).
T11 sequence: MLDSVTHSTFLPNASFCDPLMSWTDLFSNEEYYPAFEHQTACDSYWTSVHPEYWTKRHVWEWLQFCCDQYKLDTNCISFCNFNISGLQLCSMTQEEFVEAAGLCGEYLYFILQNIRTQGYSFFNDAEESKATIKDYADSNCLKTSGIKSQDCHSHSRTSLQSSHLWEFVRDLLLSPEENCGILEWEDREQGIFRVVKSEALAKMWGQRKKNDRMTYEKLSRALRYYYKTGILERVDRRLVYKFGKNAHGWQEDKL
To be noted: protein: recombinant; tags: N-terminal GST; dsDNA, one strand shown. A digest of the protocol:
as §1

In the next experiment the target is T12, ETV3 (Homo sapiens, UniProt P41162-2 1-143).
T12 sequence: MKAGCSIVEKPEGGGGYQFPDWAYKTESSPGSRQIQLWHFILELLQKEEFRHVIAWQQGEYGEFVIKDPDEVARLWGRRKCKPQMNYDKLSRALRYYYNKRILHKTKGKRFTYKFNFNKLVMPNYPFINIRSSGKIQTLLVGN
To be noted: protein: recombinant; tags: N-terminal GST; dsDNA, one strand shown. In short, it runs like this: as §1

For a further experiment, the target named is ETV6 (Homo sapiens, UniProt P41212 1-452). Conditions: protein: recombinant; tags: N-terminal GST; dsDNA, one strand shown. A digest of the protocol: as §1
Chain of ETV6 (P41212 whole entry): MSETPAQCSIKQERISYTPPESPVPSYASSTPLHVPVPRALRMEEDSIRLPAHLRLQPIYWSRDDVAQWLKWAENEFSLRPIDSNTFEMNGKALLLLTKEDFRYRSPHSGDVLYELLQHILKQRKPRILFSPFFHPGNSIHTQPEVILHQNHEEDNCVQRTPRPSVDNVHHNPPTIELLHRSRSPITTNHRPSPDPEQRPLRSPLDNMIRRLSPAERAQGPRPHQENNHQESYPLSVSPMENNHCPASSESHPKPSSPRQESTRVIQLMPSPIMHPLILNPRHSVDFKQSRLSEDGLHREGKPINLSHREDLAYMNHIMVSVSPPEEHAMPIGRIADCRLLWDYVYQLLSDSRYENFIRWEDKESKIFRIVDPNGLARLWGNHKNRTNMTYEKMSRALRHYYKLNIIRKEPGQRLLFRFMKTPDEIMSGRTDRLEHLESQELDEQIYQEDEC

Chain of CRX (O43186 whole entry): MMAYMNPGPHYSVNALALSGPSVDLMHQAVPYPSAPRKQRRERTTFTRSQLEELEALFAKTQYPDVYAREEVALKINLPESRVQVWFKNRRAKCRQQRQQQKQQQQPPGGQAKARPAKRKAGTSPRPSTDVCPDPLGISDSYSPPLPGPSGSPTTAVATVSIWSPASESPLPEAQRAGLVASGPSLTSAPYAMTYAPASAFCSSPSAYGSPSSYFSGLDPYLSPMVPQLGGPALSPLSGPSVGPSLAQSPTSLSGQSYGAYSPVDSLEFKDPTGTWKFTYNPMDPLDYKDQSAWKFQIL
Chain of HSF1 (Q00613 whole entry): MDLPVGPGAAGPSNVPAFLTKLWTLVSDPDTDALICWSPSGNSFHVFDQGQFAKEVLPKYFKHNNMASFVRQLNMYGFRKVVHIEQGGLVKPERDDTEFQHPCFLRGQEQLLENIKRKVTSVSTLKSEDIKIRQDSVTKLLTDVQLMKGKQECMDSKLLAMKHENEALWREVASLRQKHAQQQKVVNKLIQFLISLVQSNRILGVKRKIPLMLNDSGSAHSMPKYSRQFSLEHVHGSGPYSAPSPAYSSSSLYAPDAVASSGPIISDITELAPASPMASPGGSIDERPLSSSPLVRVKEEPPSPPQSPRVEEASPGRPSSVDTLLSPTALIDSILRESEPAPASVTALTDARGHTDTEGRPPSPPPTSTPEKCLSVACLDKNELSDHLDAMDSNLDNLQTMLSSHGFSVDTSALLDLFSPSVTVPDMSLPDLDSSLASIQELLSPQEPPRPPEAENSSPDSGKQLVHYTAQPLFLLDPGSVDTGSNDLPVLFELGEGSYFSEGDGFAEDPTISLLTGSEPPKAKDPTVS
Chain of ELF4 (Q99607 whole entry): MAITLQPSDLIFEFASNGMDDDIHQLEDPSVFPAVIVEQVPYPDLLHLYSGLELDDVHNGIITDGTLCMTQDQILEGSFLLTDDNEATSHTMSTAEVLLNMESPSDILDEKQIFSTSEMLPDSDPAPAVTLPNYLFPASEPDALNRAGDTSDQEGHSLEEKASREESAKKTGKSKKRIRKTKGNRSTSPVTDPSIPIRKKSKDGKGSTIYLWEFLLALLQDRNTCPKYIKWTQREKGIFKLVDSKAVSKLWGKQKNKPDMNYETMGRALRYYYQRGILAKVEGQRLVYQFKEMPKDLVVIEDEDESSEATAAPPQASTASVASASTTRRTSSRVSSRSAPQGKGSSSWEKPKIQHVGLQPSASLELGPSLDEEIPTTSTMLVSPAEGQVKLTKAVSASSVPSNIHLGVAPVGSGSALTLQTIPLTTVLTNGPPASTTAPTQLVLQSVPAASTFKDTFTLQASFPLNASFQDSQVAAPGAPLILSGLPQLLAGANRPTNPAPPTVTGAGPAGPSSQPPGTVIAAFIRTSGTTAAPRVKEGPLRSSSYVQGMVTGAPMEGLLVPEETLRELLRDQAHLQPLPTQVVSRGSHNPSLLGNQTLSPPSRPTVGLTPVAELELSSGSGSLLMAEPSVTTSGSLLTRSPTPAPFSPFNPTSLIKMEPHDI
Chain of ETV1 (P50549 whole entry): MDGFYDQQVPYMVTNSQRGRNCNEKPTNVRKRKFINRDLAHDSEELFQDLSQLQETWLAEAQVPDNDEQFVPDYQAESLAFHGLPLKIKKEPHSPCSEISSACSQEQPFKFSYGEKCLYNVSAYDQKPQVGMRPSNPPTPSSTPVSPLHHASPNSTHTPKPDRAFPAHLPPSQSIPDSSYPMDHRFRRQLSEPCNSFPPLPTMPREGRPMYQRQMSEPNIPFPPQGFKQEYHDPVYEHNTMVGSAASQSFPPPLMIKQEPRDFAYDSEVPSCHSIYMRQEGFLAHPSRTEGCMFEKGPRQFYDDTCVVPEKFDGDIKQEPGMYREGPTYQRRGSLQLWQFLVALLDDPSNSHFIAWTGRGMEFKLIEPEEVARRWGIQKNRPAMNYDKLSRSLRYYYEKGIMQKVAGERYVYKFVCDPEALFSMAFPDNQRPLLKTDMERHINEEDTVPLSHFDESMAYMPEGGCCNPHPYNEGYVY

As for CTTAGA, the binding signal with FEV is 1.15 fold enrichment (6-mer frequency, TF over GST control); in the experiment with ETV5 it was 1.06 fold enrichment (6-mer frequency, TF over GST control); in the experiment with HSF1 it was 1.53 fold enrichment (6-mer frequency, TF over GST control); with SPIC, 1.27 fold enrichment (6-mer frequency, TF over GST control); with ELF4, 1.09 fold enrichment (6-mer frequency, TF over GST control); with ELK4 it was 1.24 fold enrichment (6-mer frequency, TF over GST control). The binding signal is 1.15 fold enrichment (6-mer frequency, TF over GST control) with ETV2; 1.07 fold enrichment (6-mer frequency, TF over GST control) with ELF3; 1.69 fold enrichment (6-mer frequency, TF over GST control) in the experiment with CRX; 1.14 fold enrichment (6-mer frequency, TF over GST control) with ETV1; 1.18 fold enrichment (6-mer frequency, TF over GST control) with ERF; 1.17 fold enrichment (6-mer frequency, TF over GST control) with ETV3L. In addition, the binding signal is 1.06 fold enrichment (6-mer frequency, TF over GST control) with ETS2; 1.16 fold enrichment (6-mer frequency, TF over GST control) with SPDEF; 1.07 fold enrichment (6-mer frequency, TF over GST control) in the experiment with ETV7; 1.04 fold enrichment (6-mer frequency, TF over GST control) with ELF5; 1.07 fold enrichment (6-mer frequency, TF over GST control) with ETV3; 1.11 fold enrichment (6-mer frequency, TF over GST control) in the experiment with ETV6.
